SARS PLP yeast – inhibitors of SARS-CoV papain-like protease in yeast; S. cerevisiae expressing SARS-CoV PLpro, growth rescue; Potency, µM (series often up to 32.9 µM), for inactives: at the top dose activity, positive = growth rescue, usual class: activators; 0.19% of 330,000 active; AID 485353; calls by dose curve; also: 0% is about no effect; nearly all actives have a fitted effect of over 55% in size
AmpC inh no detg – blocks E. coli AmpC beta-lactamase in detergent-free assay; 0.52% of 330,000 active; AmpC nitrocefin hydrolysis, absorbance 480 nm, 0.0001% Triton; P00811; AID 485341; Potency, µM (titrated, usually from 57.1 µM), for inactives: top-dose activity change, negative = inhibition, most hits filed as inhibitors;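 also: plate controls were no compound for no effect and no enzyme for full effect; nearly all actives have a fitted effect of over 20% in size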
Target sequence (P00811 whole entry, looked up): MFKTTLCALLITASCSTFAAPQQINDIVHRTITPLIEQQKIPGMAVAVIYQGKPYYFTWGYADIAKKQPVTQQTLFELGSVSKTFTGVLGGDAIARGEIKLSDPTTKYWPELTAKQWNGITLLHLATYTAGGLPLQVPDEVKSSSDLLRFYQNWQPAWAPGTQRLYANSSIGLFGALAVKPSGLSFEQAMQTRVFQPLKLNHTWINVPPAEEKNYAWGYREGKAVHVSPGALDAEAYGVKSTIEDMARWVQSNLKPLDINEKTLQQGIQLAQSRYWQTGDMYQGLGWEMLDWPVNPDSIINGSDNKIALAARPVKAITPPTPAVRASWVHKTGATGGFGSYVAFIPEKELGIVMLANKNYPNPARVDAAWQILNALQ
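AmpC (5.3 nM in the dispensed reagent) in 20 mM phosphate pH 7.0 with 0.01% (detergent screen) or 0.0001% Triton X-100 was preincubated with compounds for 15 min at room temperature. Nitrocefin was then added from an 800 uM solution, and hydrolysis was followed at 480 nm.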
AmpC inh detg – inhibitors of E. coli AmpC beta-lactamase with detergent; 0.041% of 370,000 active; P00811; AID 485294; Potency, µM (series often up to 114 µM), inactives show at the highest dose activity change, negative = inhibition, hits mostly inhibitors; AmpC hydrolysis of nitrocefin, absorbance 480 nm, 0.01% Triton;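 also: 0% = no-compound wells and -100% = no-enzyme wells; nearly all actives have a fitted effect of over 25% in size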
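AmpC (5.3 nM in the dispensed reagent) in 20 mM phosphate pH 7.0 with 0.01% (detergent screen) or 0.0001% Triton X-100 was preincubated with compounds for 15 min at room temperature. Nitrocefin was then added from an 800 uM solution, and hydrolysis was followed at 480 nm.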
Pf growth 96h – P. falciparum growth inhibition at 96 hours. P. falciparum luciferase reporter growth, 96 h. Potency, µM (doses to about 28.7 µM), inactives show at the top dose activity change, negative = inhibition, usual class: inhibitors. 6.9% of 320,000 active; also: % is scaled to controls: 0 for no effect and ±100 for the full control effect
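P. falciparum expressing integrated firefly luciferase grown in erythrocytes (2% hematocrit, 0.05% parasitemia final) with compounds for 96 hours at 37 C, 5% CO2. Growth inhibition read as loss of luminescence after adding luciferase detection reagent.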
Sm TGR inh – inhibitors of Schistosoma mansoni thioredoxin glutathione reductase; Q962Y6; purified TGR, DTNB reduction, TNB absorbance 405 nm; Potency, µM (series often up to 114 µM), for inactives: at the highest dose activity change, negative = inhibition, actives largely listed as inhibitors; 3% of 360,000 active; AID 485364; also: % is scaled to controls: 0 for no effect and ±100 for the full control effect; nearly all actives have a fitted effect of over 60% in size
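First, TGR (20 nM dispensed) and NADPH were mixed with compound. Second, a 15 min room-temperature incubation followed. Third, further NADPH and then DTNB were added to start the reaction. Finally, TNB absorbance was monitored kinetically.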
Pf growth 48h – inhibits P. falciparum growth in the first generation, 48 h; P. falciparum luciferase growth in erythrocytes, 48 h; Potency, µM (doses to about 28.7 µM), for the others: top-dose activity change, negative = inhibition, usual class: inhibitors; 5.9% of 310,000 active; AID 504832; also: % is scaled to controls: 0 for no effect and ±100 for the full control effect
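Firefly luciferase activity from engineered P. falciparum reports growth; inhibitors lower the luminescent signal. Cultures contained 2% hematocrit erythrocytes at 0.1% final parasitemia.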
Numbers without * were called inactive; ? = inconclusive; · = not tested or not shown; [ ] = remark or other dose. Only some compounds are listed: those with a hit (about 12% of all), similar ones and a draw of the others. Unless noted, calls follow the shape of the dose curve; as a rule, active = well fitted curve in the direction sought with a large enough effect; inconclusive = small, poorly fitted or top-dose-only effect, or another doubt; inactive = no such curve, though single readings can be large; an effect the other way counts as inactive or inconclusive. Potency is read from the fitted curve at half-maximal effect.

SMILES	SARS PLP yeast	AmpC inh no detg	AmpC inh detg	Pf growth 96h	Sm TGR inh	Pf growth 48h
Cc1cccc(N2CCN(C(=O)Cn3c(C)c4cnn(-c5ccccc5)c(=O)c4c3C)CC2)c1C	·	·	16.1%	·	5.6%	·
COc1cc(Br)c(CCNC(=O)c2ccco2)cc1OC	-0.3%	-4.3%[2.29 µM]	-7.3%	?	-26.7%	5.22µM*
O=C(Nc1ccccc1Cl)N1CCC2(CC1)Oc1ccccc1C(=O)N2Cc1ccc(F)cc1	·	·	-7.2%	·	0.5%	·
COc1cc(/C=C2/C(=O)N(c3ccc(C(=O)O)cc3)N=C2C)cc(OC)c1O	0.2%	-5.9%	0.9%	41.2%	10µM*	34.7%
CCOC(=O)C1CCN(C(=O)c2cccc(S(=O)(=O)NCc3ccccc3)c2)CC1	-7.6%	-1.0%	0.2%	?	-3.7%	?
COc1ccc(OCC(O)Cn2c(Nc3cccc(C)c3)nc3c2c(=O)n(C)c(=O)n3C)cc1 (centres undefined)	-0.3%	66.4%	?	3.29µM*	0.0%	2.33µM*
CCN(C1CCCCC1)S(=O)(=O)c1ccc(OC)c(C)c1	-6.5%	-19.5%	-0.8%	11.4%	-1.2%	-9.0%
COc1ccccc1-n1c(O)c(/C=N/NC(=S)Nc2ccccc2)c(=O)[nH]c1=S	-1.1%	-46.2%	3.5%	11.1%	11.2µM*	47.7%
CCOC(=O)c1cc(S(=O)(=O)N2CCN(c3ccccc3OC)CC2)[nH]n1	·	·	?	·	0.3%	·
Cc1cc(C)cc(NC(=O)c2ccc3c(c2)nnn3C2CCCC2)c1	·	·	3.9%	·	10.2%	·
CCOC(=O)c1cccc(NS(=O)(=O)c2cc(-c3cnc(C4CC4)o3)ccc2C)c1	·	·	7.5%	·	3.7%	·
CC1Cc2ccccc2N1C(=O)COC(=O)c1ccc([N+](=O)[O-])o1 (centres undefined)	-4.7%	-11.4%	·	·	·	·
COc1ccc(S(=O)(=O)Nc2ccccc2OC)cc1C	5.4%	-55.8%	?	3.7%	?	-4.4%
Cc1ccc(C)c(NC(=O)CS(=O)(=O)c2cn(C)c3ccccc23)c1	-11.9%	-7.1%	?	?	7.5%	-12.5%
Cc1ccc(-n2cc(C(=O)Oc3cccc(C)c3)c3ccccc3c2=O)cc1	·	·	6.0%	·	6.7%	·
Cc1ccc(Cn2ccc(=O)c(OCc3c(Cl)cccc3Cl)c2C)cc1	-38.4%	-1.1%	-11.4%	4.15µM*	-22.5%	·
NC(=O)C1CCN(c2nc(-c3cccc4ccccc34)cs2)CC1	·	·	·	-5.3%	·	?
O=C(NCCSc1ncc(-c2ccc(F)cc2)[nH]1)c1ccc2c(c1)OCO2	2.8%	-19.9%	-2.5%	9.0%	-3.9%	10.2%
CCCCCCc1cc2cc(C(N)=O)c(=N)oc2cc1O	-1.3%	?	-4.6%	?	?	·
O=C(C1CCC1)N1CCN(c2ccnc3cc(Cl)ccc23)CC1	0.9%	29.6%	-3.4%	10.4µM*	-3.3%	13.1µM*
CCN(CC)C1CCN(Cc2cn[nH]c2-c2ccc(OC)c(F)c2)C1 (centres undefined)	0.9%	-0.7%	9.2%	2.08µM*	-31.0%	11.9%
Cc1ccccc1-n1ncc(C(C)NC(=O)c2ccco2)c1C (centres undefined)	0.9%	-3.0%	-2.5%	10.0%	-16.5%	43.5%
Cc1ccc2c(c1)nnn2C1CCN(S(=O)(=O)c2ccc3ccccc3c2)CC1	13.3%	-12.8%	2.4%	-19.3%	-5.2%	10.4µM*
CCn1c(=O)c2c(nc3n2CCCN3CCc2ccc(OC)c(OC)c2)n(C)c1=O	0.0%	43.9%	-7.4%	?	-5.4%	?
O=C(CSc1nnc(Cc2ccccc2)o1)c1ccccc1	0.0%	-13.4%	-9.9%	?	0.3%[57.1 µM]	26.0%
SMILES	SARS PLP yeast	AmpC inh no detg	AmpC inh detg	Pf growth 96h	Sm TGR inh	Pf growth 48h
Cc1nn(CC(=O)Nc2cccnc2N2CCOCC2)c(=O)c2ccccc12	?	-9.2%	?	-15.1%	-23.1%	0.5%
c1ccc2c(N3CCNCC3)nsc2c1	0.6%	-18.9%	5.4%	-22.9%	-21.7%	13.1µM*
COc1ccc(C(C(=O)NC(C)(C)C)N(C(=O)CCC(=O)Nc2cc(C)on2)c2ccccc2F)cc1 (centres undefined)	-1.2%	61.9%	-10.2%	13.7%	-5.0%	?
CC1=N/C(=C/c2ccco2)C(=O)O1	-1.7%	-29.5%	6.5%	14.5%	28.2µM*	5.2%
O=C(COc1coc(CN2CCc3ccccc3C2)cc1=O)Nc1cccc(F)c1	1.3%	-25.0%	-18.6%	4.65µM*	0.9%	6.2%
Cn1c(O)c(C(c2ccccn2)c2c(O)n(C)c(=S)n(C)c2=O)c(=O)n(C)c1=S	-0.5%	-42.1%	?	8.1%	22.4µM*	5.9%
COC(=O)c1ccc(OCC2c3cc(OC)c(OC)cc3CCN2C(=O)C2CC2)cc1 (centres undefined)	2.5%	76.2%	2.5%	?	0.0%	11.7µM*
Cc1ccc(C2(CCNCc3ccco3)CCOC(C(C)C)C2)cc1 (centres undefined)	-2.5%	43.2%	7.1%	?	-12.8%	?
CCCCC(=O)NC(c1ccc(Cl)cc1Cl)c1ccc2cccnc2c1O (centres undefined)	?	-52.8%	-11.4%	14.6%	1.9%	1.85µM*
Cc1cccc(S(=O)(=O)c2cn(C)c3cc(N4CCCCCC4)c(F)cc3c2=O)c1	·	·	14.8%	·	-4.3%	·
Cc1ccc2occ(-c3cc(-c4ccc(F)cc4)nc4c3COc3ccc(F)cc3-4)c(=O)c2c1	·	·	-2.0%	·	-11.0%	·
CCn1cc(CN2CCCC(C(=O)Nc3cccc(-n4cccn4)c3)C2)c(C)n1 (centres undefined)	5.5%	-16.8%	?	10.4µM*	1.5%	-29.4%
COC(=O)Cc1c(C)c2ccc3c(c2oc1=O)CN(Cc1ccccc1OC)CO3	·	·	18.4%	·	-5.1%	·
O=C(Nc1ccc(Oc2ccc(Cl)cc2)cc1)c1ncn[nH]1	-1.6%	-47.9%	-17.4%	36.4%	2.3%	9.28µM*
CC(/C=C/c1ccco1)=N\NC(=O)CNc1ccc2ccccc2c1	-7.4%	-23.0%	8.4%	?	-24.0%	30.3%
Cc1cc(SCC(=O)Nc2ccc(O)cc2)n2nc(C)c(-c3ccccc3)c2n1	1.2%	-50.5%	0.1%	2.0%	2.1%	-3.8%
COc1ccc(NC(=O)c2oc3ccccc3c2NC(=O)Cc2cccs2)c(OC)c1	·	·	4.7%	·	-3.4%	·

Compound activity (PubChem BioAssay)
